Data: the supplement of paper PMC13380429

System: Vero E6 infected with SARS-CoV-2
Experiment: inhibition of SARS-CoV-2 cytopathic effect; higher = more antiviral protection, active = above 15
Settings: 48 h

Measured: inhibition of SARS-CoV-2 cytopathic effect

Nc1nc(F)nc2c1ncn2[C@@H]1O[C@H](COP(=O)(O)O)[C@@H](O)[C@@H]1O [fludarabine-phosphate]
inactive: 1 nM 1.37% | 8.33 nM 1.76% | 100 nM -0.32% | 833.33 nM 1.79% | 10000 nM -4.26%

Cc1cnc(Nc2ccc(OCCN3CCCC3)cc2)nc1Nc1cccc(S(=O)(=O)NC(C)(C)C)c1 [fedratinib]
inactive: 1 nM -3.17% | 8.33 nM 1.42% | 100 nM -0.42% | 833.33 nM -3.59% | 10000 nM -18.4%

COc1ccc(C2(O)CCC(N3CC[C@@H](NC(=O)CNC(=O)c4cccc(C(F)(F)F)c4)C3)CC2)cn1 (stereo not given in full)
inactive: 1 nM -0.385% | 8.33 nM 0.89% | 100 nM -1.07% | 833.33 nM -1.1% | 10000 nM -0.44%
